# Reference: PubChem BioAssay (NCATS)
# Results filed as inconclusive are left out. Where a call stands in place of a potency, no number is given. Calls of active or inactive are those of the source. The call rests on the fitted dose curve; in most records, active means well fitted inhibition curve with a large enough effect; inconclusive means small, poorly fitted or top-dose-only effect; inactive means flat fitted curve, though single readings scatter.
# Legend:
# PC15 = test: qHTS profiling for inhibitors of Plasmodium falciparum proliferation (AID 504749); conditions: P. falciparum in erythrocytes, SYBR Green DNA, 72 h; series mostly up to 28.7 µM
# Procedure, shortened: (§1)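 SYBR Green fluorescence (ex 485 nm, em 535 nm) reports parasite DNA after 72 h compound exposure of infected red cells at 0.3% parasitemia, 2.5% hematocrit; signal normalized to 0.29 uM artemisinin and vehicle wells.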
# PC26 = test: as above; conditions: P. falciparum in erythrocytes, SYBR Green DNA, 72 h; series mostly up to 28.7 µM
# Procedure, shortened: as §1
# PC49 = test: as above; conditions: P. falciparum in erythrocytes, SYBR Green DNA, 72 h; series mostly up to 28.7 µM
# Procedure, shortened: as §1
# SC27B = test: as above; conditions: P. falciparum in erythrocytes, SYBR Green DNA, 72 h; series mostly up to 28.7 µM
# Procedure, shortened: as §1
# TAB109 = test: as above; conditions: P. falciparum in erythrocytes, SYBR Green DNA, 72 h; series mostly up to 28.7 µM
# Procedure, shortened: as §1
# TAB113 = test: as above; conditions: P. falciparum in erythrocytes, SYBR Green DNA, 72 h; series mostly up to 28.7 µM
# Procedure, shortened: as §1
# TAB165 = test: as above; conditions: P. falciparum in erythrocytes, SYBR Green DNA, 72 h; series mostly up to 28.7 µM
# Procedure, shortened: as §1
# W2 = test: as above; conditions: P. falciparum in erythrocytes, SYBR Green DNA, 72 h; series mostly up to 28.7 µM
# Procedure, shortened: as §1
# CRL-7250 = normal cell line; test: Cytotoxic Profiling of Annotated Libraries Using Quantitative High-Throughput Screening (AID 1296008); conditions: Five cell lines viability, CellTiter-Glo ATP luminescence, 48-72 h; max response: active compounds read low
# Procedure, shortened: (§2)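 Cells exposed to compounds for 48 or 72 hr at 37 degrees Celsius. Viability read as ATP-coupled luminescence with CellTiter-Glo after 10 min at room temperature.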
# KB-3-1 = test: as above; conditions: Five cell lines viability, CellTiter-Glo ATP luminescence, 48-72 h; max response: active compounds read low
# Procedure, shortened: as §2
# NIH3T3 [1] = test: as above; conditions: Five cell lines viability, CellTiter-Glo ATP luminescence, 48-72 h; max response: active compounds read low
# Procedure, shortened: as §2
# MCC-13 = test: qHTS assay to identify novel small-molecules to repurpose for Merkel cell carcinoma treatment (AID 1296009); conditions: MCC and control cell lines, CellTiter-Glo viability, 72 h; series mostly up to 46 µM
# Procedure, shortened: (§3)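 CellTiter-Glo luminescence after 72 hr compound exposure at 37 degree celsius gave cell viability. Libraries NPC and MIPE were run as 8- and 11-point dose responses; RLUs normalized to DMSO (negative) and no-cell (cytotoxicity) controls.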
# MKL-1 = test: as above; conditions: MCC and control cell lines, CellTiter-Glo viability, 72 h; series mostly up to 46 µM
# Procedure, shortened: as §3
# MKL-2 = test: as above; conditions: MCC and control cell lines, CellTiter-Glo viability, 72 h; series mostly up to 46 µM
# Procedure, shortened: as §3
# HaCat [2] = test: Cytotoxic Profiling of Annotated Libraries Using Quantitative High-Throughput Screening (AID 1296008); conditions: Five cell lines viability, CellTiter-Glo ATP luminescence, 48-72 h; max response: active compounds read low
# Procedure, shortened: as §2
# MCC-26 = test: qHTS assay to identify novel small-molecules to repurpose for Merkel cell carcinoma treatment (AID 1296009); conditions: MCC and control cell lines, CellTiter-Glo viability, 72 h; series mostly up to 46 µM
# Procedure, shortened: as §3
# HEK293 = test: Cytotoxic Profiling of Annotated Libraries Using Quantitative High-Throughput Screening (AID 1296008); conditions: Five cell lines viability, CellTiter-Glo ATP luminescence, 48-72 h; max response: active compounds read low
# Procedure, shortened: as §2
# HACAT [3] = test: qHTS assay to identify novel small-molecules to repurpose for Merkel cell carcinoma treatment (AID 1296009); conditions: MCC and control cell lines, CellTiter-Glo viability, 72 h; at 44.8 µM (top of the series) unless noted
# Procedure, shortened: as §3
# HEK293T = test: as above; conditions: MCC and control cell lines, CellTiter-Glo viability, 72 h; at 44.8 µM (top of the series) unless noted
# Procedure, shortened: as §3
# NIH3T3 [4] = test: as above; conditions: MCC and control cell lines, CellTiter-Glo viability, 72 h; at 44.8 µM (top of the series) unless noted
# Procedure, shortened: as §3
# Further: nearly all actives have a fitted effect of over 60% in size.
# Potency means the concentration at half of the fitted maximal effect.
structure (smiles),measurement,setting,value
O=C(COc1ccc(Cl)cc1)N1CCN(Cc2ccc3c(c2)OCO3)CC1,Potency,PC15,inactive
same,Potency,PC26,inactive
same,Potency,PC49,inactive
same,Potency,SC27B,inactive
same,Potency,TAB109,inactive
same,Potency,TAB113,inactive
same,Potency,TAB165,inactive
same,Potency,W2,inactive
same,max response,CRL-7250,-27.2% (inactive)
same,max response,KB-3-1,-11.1% (inactive)
same,max response,NIH3T3 [1],0.953% (inactive)
same,Potency,MCC-13,inactive
same,Potency,MKL-1,inactive
CC(C)=CCC1C(=O)N(c2ccccc2)N(c2ccccc2)C1=O,Potency,PC15,inactive
same,Potency,PC49,inactive
same,Potency,TAB109,inactive
same,max response,CRL-7250,-25.1% (inactive)
same,max response,KB-3-1,-9.06% (inactive)
same,max response,NIH3T3 [1],-29% (inactive)
same,Potency,MCC-13,inactive
same,Potency,MKL-2,13.3 µM (active)
CCCOC(C(=O)OC1CCN(C)CC1)(c1ccccc1)c1ccccc1,Potency,PC49,inactive
same,Potency,W2,6.01 µM (active)
same,max response,CRL-7250,-3.11% (inactive)
same,max response,HaCat [2],-26.2% (inactive)
same,max response,NIH3T3 [1],4.34% (inactive)
same,Potency,MCC-13,inactive
same,Potency,MCC-26,inactive
same,Potency,MKL-1,inactive
C[C@]12CCC(=O)C=C1[C@@H]1C[C@@H]1[C@H]1[C@@H]3[C@@H]4C[C@@H]4[C@@]4(CCC(=O)O4)[C@@]3(C)CC[C@@H]12,outcome,CRL-7250,inactive
same,max response,HaCat [2],-9.08% (inactive)
same,max response,NIH3T3 [1],-5.26% (inactive)
same,Potency,MCC-13,inactive
same,Potency,MKL-1,inactive
same,Potency,MKL-2,inactive
C[C@@H]1C[C@H]2[C@@H]3CCC4=CC(=O)C=C[C@]4(C)[C@@]3(F)[C@@H](O)C[C@]2(C)[C@H]1C(=O)CO,Potency,PC15,inactive
same,Potency,PC49,inactive
same,Potency,SC27B,inactive
same,Potency,TAB109,inactive
same,Potency,TAB113,inactive
same,max response,CRL-7250,-8.13% (inactive)
same,max response,HaCat [2],-8.02% (inactive)
same,max response,NIH3T3 [1],-2.44% (inactive)
same,Potency,MCC-13,inactive
same,Potency,MCC-26,inactive
same,Potency,MKL-1,inactive
same,Potency,MKL-2,inactive
CC(=O)OCC(=O)[C@@]12N=C(C)O[C@@H]1C[C@H]1[C@@H]3CCC4=CC(=O)C=C[C@]4(C)[C@H]3[C@@H](O)C[C@@]12C,outcome,HEK293,inactive
same,outcome,HaCat [2],inactive
same,max response,KB-3-1,7.15% (inactive)
same,max response,NIH3T3 [1],-1.08% (inactive)
same,outcome,HACAT [3],inactive
same,outcome,HEK293T,inactive
same,Potency,MCC-13,inactive
same,Potency,MCC-26,inactive
same,Potency,MKL-1,inactive
same,Potency,MKL-2,inactive
CC(=O)Nc1c(I)cc(I)c(C(=O)O)c1I,Potency,PC15,inactive
same,Potency,PC26,inactive
same,Potency,PC49,inactive
same,Potency,SC27B,inactive
same,Potency,TAB109,inactive
same,Potency,TAB113,inactive
same,Potency,TAB165,inactive
same,Potency,W2,inactive
same,max response,HaCat [2],4.29% (inactive)
same,max response,KB-3-1,-17.1% (inactive)
same,outcome,NIH3T3 [1],inactive
same,Potency,MCC-13,inactive
same,Potency,MCC-26,inactive
same,Potency,MKL-1,inactive
same,Potency,MKL-2,inactive
same,outcome,NIH3T3 [4],inactive
CCCCCCCCCCCCCCCC[N+](C)(C)CCN(Cc1ccc(OC)cc1)c1ncccn1,Potency,PC26,inactive
same,Potency,PC49,inactive
same,Potency,HEK293,9.44 µM (active)
same,Potency,MKL-1,5.96 µM (active)
same,Potency,MKL-2,2.37 µM (active)
C[C@]12CC[C@H]3[C@@H](CCC4=CC(=O)CC[C@@]43C)[C@@H]1CC[C@@H]2C(=O)CO,max response,CRL-7250,-11.9% (inactive)
same,max response,KB-3-1,-3.06% (inactive)
same,max response,NIH3T3 [1],-2.44% (inactive)
same,Potency,MCC-13,inactive
same,Potency,MCC-26,inactive
same,Potency,MKL-1,inactive
same,Potency,MKL-2,inactive
